Laboratory results published in PubChem BioAssay (Tox21).
Results filed as inconclusive are left out. A structure can be active in one record and inactive in another. Activity calls are given as the source filed them. Unless noted, the call rests on the fitted dose curve; in most records, active means well fitted curve in the direction sought with a large enough effect in the repeat runs; inconclusive means weak or mixed curves; inactive means no such curve, though single readings can be large; an effect the other way counts as inactive or inconclusive.

Legend:
[1] = qHTS assay to identify small molecule agonists of the peroxisome proliferator-activated receptor delta (PPARd) signaling pathway - cell viability counter screen (AID 743211); settings: PPARd-bla HEK293H viability, CellTiter-Glo luminescence, 17 h; series mostly up to 62.6 µM; further: nearly all actives have a fitted effect of over 55% in size; further: potency means the concentration at half of the fitted maximal effect
How it was run: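 qHTS cell viability: PPARd-bla HEK293H; 17 h cpd, 37C; CellTiter-Glo, luminescence at 30 min RT.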

[2] = biological target: Peroxisome proliferator-activated receptor delta (Homo sapiens) (UniProt Q03181); assay: qHTS assay to identify small molecule agonists of the peroxisome proliferator-activated receptor delta (PPARd) signaling pathway (AID 743212; calls by dose curve); settings: HEK293H PPARd-UAS-bla, beta-lactamase FRET ratio, 17 h; series mostly up to 62.6 µM
How it was run: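 Steps: seed PPARd-bla HEK293H cells; incubate 5 h, 37 C, 5% CO2; add compounds in DMSO; incubate, 37 C; add LiveBLAzer B/G FRET substrate; hold 2 h at room temperature; measure fluorescence.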

[3] = qHTS assay to identify small molecule antagonists of the peroxisome proliferator-activated receptor delta (PPARd) signaling pathway - cell viability counter screen (AID 743213); settings: PPARd-bla HEK293H viability, CellTiter-Glo luminescence, 17 h; series mostly up to 62 µM; further: nearly all actives have a fitted effect of over 50% in size
How it was run: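 PPARd-bla HEK293H cells (3000/well) got compound plus 300 nM L165041 agonist for 17 h at 37 C. Viability in the same wells came from CellTiter-Glo luminescence after 30 min at room temperature.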

[4] = biological target: Peroxisome proliferator-activated receptor delta (Homo sapiens) (UniProt Q03181); assay: qHTS assay to identify small molecule antagonists of the peroxisome proliferator-activated receptor delta (PPARd) signaling pathway (AID 743215; active means well fitted inhibition curve with a large enough effect in the signal ratio in the repeat runs, not every such curve was filed as active; the % refers to the signal ratio;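 further: cells stimulated with agonist L165041 at 300 nM final during compound exposure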); settings: HEK293H PPARd-UAS-bla, beta-lactamase FRET ratio, antagonist, 17 h; series mostly up to 62 µM
How it was run: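 HEK293H GeneBLAzer PPARd UAS-bla reporter cells; cpd + L165041 300 nM final, 17 h 37 C; LiveBLAzer B/G FRET substrate 2 h RT; fluorescence intensity read-out. Antagonist mode.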

[5] = biological target: Bile acid receptor (Homo sapiens) (UniProt Q96RI1); assay: qHTS assay to identify small molecule antagonists of the farnesoid-X-receptor (FXR) signaling pathway (AID 743217; active means well fitted inhibition curve with a large enough effect in the signal ratio in the repeat runs, not every such curve was filed as active; the % refers to the signal ratio); settings: HEK293T FXR-UAS-bla, beta-lactamase ratio, CDCA-stimulated, 16 h; series mostly up to 62.6 µM
How it was run: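 Read-out: beta-lactamase FRET fluorescence (LiveBLAzer B/G substrate, 2 h, room temperature) in GeneBLAzer FXR-UAS-bla HEK 293T cells. Compounds were co-dosed with 50 uM chenodeoxycholic acid (final) and incubated 16 h at 37 °C.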

[6] = qHTS assay to identify small molecule agonists of the farnesoid-X-receptor (FXR) signaling pathway - cell viability counter screen (AID 743218); settings: FXR-bla HEK293T viability, CellTiter-Glo luminescence, 16 h; series mostly up to 62.6 µM; further: nearly all actives have a fitted effect of over 45% in size
How it was run: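 Luminescence from CellTiter-Glo, read after 30 min at RT, reports viability of GeneBLAzer FXR-UAS-bla HEK 293T cells treated 16 h with compounds in the wells used for the beta-lactamase reporter.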

[7] = biological target: Bile acid receptor (Homo sapiens) (UniProt Q96RI1); assay: qHTS assay to identify small molecule agonists of the farnesoid-X-receptor (FXR) signaling pathway (AID 743220; active means well fitted activation curve with a large enough effect in the signal ratio in the repeat runs, not every such curve was filed as active; the % refers to the signal ratio); settings: HEK293T FXR-UAS-bla, beta-lactamase FRET ratio, 16 h; series mostly up to 62.6 µM
How it was run: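 FXR-UAS-bla HEK 293T cells carrying a UAS-driven beta-lactamase reporter were plated for 5 h at 37C/5% CO2, then exposed to DMSO-dissolved Tox21 10K compounds for 16 h at 37C. A LiveBLAzer B/G FRET substrate was loaded for 2 h at room temperature before fluorescence reading.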

[8] = qHTS assay to identify small molecule antagonists of the farnesoid-X-receptor (FXR) signaling pathway - cell viability counter screen (AID 743221; active means well fitted cell-killing curve with a large enough effect in the repeat runs, not every such curve was filed as active; further: nearly all actives have a fitted effect of over 50% in size); settings: FXR-bla HEK293T viability, CellTiter-Glo luminescence, 16 h; series mostly up to 62.6 µM
How it was run: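 After a 5 h settling period, FXR-bla HEK 293T cells receive compound and chenodeoxycholic acid (50 uM final) and incubate 16 h at 37 C; CellTiter-Glo luminescence, read after 30 min at room temperature, reports cell viability.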

[9] = biological target: Vitamin D3 receptor (Homo sapiens) (UniProt P11473); assay: qHTS assay to identify small molecule agonists of the vitamin D receptor (VDR) signaling pathway (AID 743222; calls by dose curve); settings: HEK293T VDR-UAS-bla, beta-lactamase FRET ratio, 16 h; series mostly up to 63.5 µM
How it was run: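 Beta-lactamase reporter readout (LiveBLAzer B/G FRET, 2 h RT) in VDR-bla cells after 16 h compound treatment at 37C, 5% CO2; cells pre-incubated 4 h before pin transfer of DMSO solutions.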

[10] = biological target: Vitamin D3 receptor (Homo sapiens) (UniProt P11473); assay: qHTS assay to identify small molecule antagonists of the vitamin D receptor (VDR) signaling pathway (AID 743223; active means well fitted inhibition curve with a large enough effect in the signal ratio in the repeat runs, not every such curve was filed as active; the % refers to the signal ratio); settings: VDR-UAS-bla HEK293T, beta-lactamase FRET ratio, 16 h; series mostly up to 61 µM
How it was run: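 Reporter line VDR-bla; stimulus 1alpha,25-(OH)2 vitamin D3, 3 nM final; compound co-addition, 16 h 37C/5% CO2; LiveBLAzer B/G substrate 2 h RT; fluorescence intensity.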

[11] = qHTS assay to identify small molecule agonists of the vitamin D receptor (VDR) signaling pathway - cell viability counter screen (AID 743224); settings: VDR-bla HEK293T viability, CellTiter-Glo luminescence, 16 h; series mostly up to 62.6 µM; further: nearly all actives have a fitted effect of over 50% in size
How it was run: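 Cytotoxicity counter screen: VDR-bla cells, 16 h compound exposure at 37C, 5% CO2; CellTiter-Glo luminescence, 30 min RT, same wells as bla read.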

[12] = qHTS assay to identify small molecule antagonists of the vitamin D receptor (VDR) signaling pathway - cell viability counter screen (AID 743225); settings: VDR-bla HEK293T viability, CellTiter-Glo luminescence, 16 h; series mostly up to 61 µM; further: nearly all actives have a fitted effect of over 50% in size
How it was run: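 Parallel cytotoxicity test: VDR-UAS-bla HEK 293T, 3 nM (final) 1-alpha,25-dihydroxyvitamin D3 with test compound, 16 h, 37C. Endpoint is CellTiter-Glo luminescence in the same wells.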

[13] = qHTS assay to identify small molecule agonists of the NFkB signaling pathway (AID 1159509; active means well fitted curve in the direction sought with a large enough effect in the signal ratio in the repeat runs, not every such curve was filed as active; the % refers to the signal ratio); settings: NFkB-bla ME-180 cells, beta-lactamase FRET ratio, 5 h; series mostly up to 61 µM
How it was run: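 Readout: FRET fluorescence, 405 nm excitation, 460/530 nm emission; beta-lactamase expression disrupts FRET. Cells: ME-180 stably carrying NF-kB-driven bla reporter. Compound exposure 5 hr, 37 C, 5% CO2.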

[14] = qHTS assay to identify small molecule agonists of the NFkB signaling pathway - cell viability counter screen (AID 1159515; calls by dose curve; further: nearly all actives have a fitted effect of over 55% in size); settings: NFkB-bla ME-180 viability, CellTiter-Glo luminescence, 5 h; series mostly up to 61 µM
How it was run: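 ME-180 NFkB-bla cells, 2,000/well; overnight attach; compound 5 hr, 37 C/5% CO2; LiveBLAzer substrate 1.5 hr RT; then CellTiter-Glo in same wells, 30 min RT, luminescence read.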

[15] = qHTS assay to identify small molecule agonists of the endoplasmic reticulum stress response signaling pathway (AID 1159516; active means well fitted activation curve with a large enough effect in the signal ratio in the repeat runs, not every such curve was filed as active; the % refers to the signal ratio); settings: ESRE-bla HeLa, ER stress beta-lactamase reporter, 5 h; series mostly up to 61 µM
How it was run: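 HeLa ESRE-bla reporter line; cpd 5 h, 37 C/5% CO2; LiveBLAzer B/G FRET substrate 2 h RT; ex 405, em 460/530 nm.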

[16] = qHTS assay to identify small molecule agonists of the endoplasmic reticulum stress response signaling pathway - cell viability counter screen (AID 1159517; calls by dose curve); settings: ESRE-bla HeLa viability, CellTiter-Glo luminescence, 5 h; series mostly up to 61 µM
How it was run: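 After overnight attachment, ESRE-bla HeLa cells were treated with Tox21 library compounds for 5 hr. CellTiter-Glo luminescence, read 30 min post-addition at room temperature, reported viability.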

[17] = qHTS assay to identify small molecule antagonists of the retinoid-related orphan receptor gamma (ROR-gamma) signaling pathway - cell viability counter screen (AID 1159520); settings: Tet-on RORgamma CHO cells viability, ATP luminescence, 16 h; series mostly up to 92.4 µM; further: nearly all actives have a fitted effect of over 50% in size
How it was run: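 Cytotoxicity was read from cellular ATP (CellTiter-Glo luminescence) after 16 hr at 37 C with 1 uM doxycycline induction. The inducer was added 2 hr after compound transfer to Tet-on ROR gamma CHO cells.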

[18] = biological target: Nuclear receptor ROR-gamma (Homo sapiens) (UniProt P51449); assay: qHTS assay to identify small molecule antagonists of the retinoid-related orphan receptor gamma (ROR-gamma) signaling pathway (AID 1159521; further: nearly all actives have a fitted effect of over 50% in size; further: potency means the concentration at half of the fitted maximal effect); settings: Tet-on RORgamma CHO cells, RORE-luciferase, 16 h; series mostly up to 92.4 µM
How it was run: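 Decreased RORE-driven luciferase luminescence indicates antagonism. Tet-on RORγ CHO cells received compound, then 1 uM final doxycycline 2 h later; signal read after 16 h incubation.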

[19] = qHTS assay to identify small molecule agonists of the AP-1 signaling pathway - cell viability counter screen (AID 1159525; calls by dose curve; further: nearly all actives have a fitted effect of over 55% in size); settings: ME-180 AP-1-bla cells viability, ATP luminescence, 5 h; series mostly up to 76.8 µM
How it was run: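 Intracellular ATP by Cell Titer Glo luminescence (30 min, RT) in the same ME-180 AP-1-bla wells after the 5 h compound exposure at 37 °C. Normalised to tetra n-octyl ammonium bromide and DMSO controls.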

[20] = qHTS assay to identify small molecule agonists of the AP-1 signaling pathway (AID 1159526; calls by dose curve); settings: ME-180 (cervical carcinoma) AP-1-bla reporter, beta-lactamase FRET ratio, 5 h; series mostly up to 76.8 µM

Measured: Potency

Sequence of Vitamin D3 receptor (Homo sapiens) (P11473 whole entry, looked up): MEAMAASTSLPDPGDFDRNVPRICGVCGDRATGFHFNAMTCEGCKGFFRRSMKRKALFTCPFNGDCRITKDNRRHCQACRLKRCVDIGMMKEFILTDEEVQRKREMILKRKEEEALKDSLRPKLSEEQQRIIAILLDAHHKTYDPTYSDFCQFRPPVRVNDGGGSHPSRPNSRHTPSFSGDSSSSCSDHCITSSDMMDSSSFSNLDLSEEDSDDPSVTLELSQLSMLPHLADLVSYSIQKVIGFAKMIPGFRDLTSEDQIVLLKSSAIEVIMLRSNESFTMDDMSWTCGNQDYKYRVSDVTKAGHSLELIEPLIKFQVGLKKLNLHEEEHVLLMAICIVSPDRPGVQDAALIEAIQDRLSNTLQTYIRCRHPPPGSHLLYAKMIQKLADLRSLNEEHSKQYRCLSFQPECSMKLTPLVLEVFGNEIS
Sequence of Peroxisome proliferator-activated receptor delta (Homo sapiens) (Q03181 whole entry, looked up): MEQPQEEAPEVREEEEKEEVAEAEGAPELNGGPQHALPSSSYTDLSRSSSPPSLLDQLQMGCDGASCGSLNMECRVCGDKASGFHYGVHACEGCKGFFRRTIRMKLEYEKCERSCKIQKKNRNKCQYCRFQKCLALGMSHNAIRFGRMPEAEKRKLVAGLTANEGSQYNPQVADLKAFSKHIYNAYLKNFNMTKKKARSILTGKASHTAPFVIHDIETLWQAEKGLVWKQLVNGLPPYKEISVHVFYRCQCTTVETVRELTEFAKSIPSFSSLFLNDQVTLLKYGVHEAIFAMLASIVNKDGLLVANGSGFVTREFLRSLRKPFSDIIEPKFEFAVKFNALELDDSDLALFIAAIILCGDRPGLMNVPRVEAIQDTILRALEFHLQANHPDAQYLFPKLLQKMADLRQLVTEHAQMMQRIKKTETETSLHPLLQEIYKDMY
Sequence of Bile acid receptor (Homo sapiens) (Q96RI1 whole entry, looked up): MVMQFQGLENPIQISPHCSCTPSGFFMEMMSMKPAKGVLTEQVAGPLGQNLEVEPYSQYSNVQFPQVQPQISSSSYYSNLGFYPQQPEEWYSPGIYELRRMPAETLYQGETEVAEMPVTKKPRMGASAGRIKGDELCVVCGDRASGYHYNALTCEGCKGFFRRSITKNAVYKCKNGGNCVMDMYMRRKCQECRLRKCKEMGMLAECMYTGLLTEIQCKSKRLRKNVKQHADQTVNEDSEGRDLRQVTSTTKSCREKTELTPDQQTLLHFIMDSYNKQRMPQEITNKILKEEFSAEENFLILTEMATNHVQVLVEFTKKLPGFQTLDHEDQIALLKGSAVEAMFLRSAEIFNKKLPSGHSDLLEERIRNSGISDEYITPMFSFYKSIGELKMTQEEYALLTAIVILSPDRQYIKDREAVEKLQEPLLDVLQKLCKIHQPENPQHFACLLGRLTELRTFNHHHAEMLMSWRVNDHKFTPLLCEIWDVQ

CCN(CC)N=O
inactive: all assays above

CC(C)=CC1C(C(=O)OCc2coc(Cc3ccccc3)c2)C1(C)C (stereo unspecified)
active: [18] 48.6 µM
inactive: all other assays above

Nc1ccc(-c2ccccc2)cc1
not listed: [5] | [7]
inactive: all other assays above

Brc1ccc(Oc2cc(Br)c(Br)cc2Br)c(Br)c1
active: [1] 22 µM
not listed: [4] | [5]
inactive: all other assays above

OCC(O)CO
inactive: all assays above

CCN(CC)C(=O)/C(Cl)=C(\C)OP(=O)(OC)OC
not listed: [5] | [7]
inactive: all other assays above

COP(=O)(OC)OC
inactive: all assays above

S=C1NCCN1
not listed: [2] | [4] | [5] | [7]
inactive: all other assays above

CN(C)C(=O)Nc1ccc(Cl)cc1
inactive: all assays above

Nc1cccnc1
not listed: [4] | [10]
inactive: all other assays above

O=P(O)(O)CCCl
not listed: [4]
inactive: all other assays above

N#CC(Br)Br
not listed: [4] | [9] | [10]
inactive: all other assays above

Cc1cc(C)cc(C)c1
not listed: [2] | [4] | [5] | [7]
inactive: all other assays above

Clc1nc(Cl)nc(Cl)n1
not listed: [5] | [7]
inactive: all other assays above

CC(O)CCO (stereo unspecified)
not listed: [5] | [7]
inactive: all other assays above

Oc1ccc(-c2ccccc2)cc1
not listed: [4]
inactive: all other assays above

N#CCCCl
not listed: [2] | [4] | [5] | [7]
inactive: all other assays above

COP(=S)(OC)Oc1ccc([N+](=O)[O-])cc1
not listed: [4] | [6] | [10]
inactive: all other assays above

COc1ccc(C=O)cc1
not listed: [5] | [7]
inactive: all other assays above

Nc1ccc(Cl)c(Cl)c1
not listed: [5] | [7]
inactive: all other assays above

CCCCCCCCCCCOC(=O)c1ccccc1C(=O)OCCCCCCCCCCC
not listed: [4] | [5] | [7]
inactive: all other assays above

O=[N+]([O-])c1cccc2ccccc12
not listed: [5] | [7] | [9] | [10]
inactive: all other assays above

CC(C)(OOC(C)(C)c1ccccc1)c1ccccc1
not listed: [4] | [6] | [11]
inactive: all other assays above

CCCCNC(=O)n1c(NC(=O)OC)nc2ccccc21
not listed: [2] | [4] | [5] | [10]
inactive: all other assays above

Cc1ccc(OP(=O)(Oc2ccc(C)cc2)Oc2ccc(C)cc2)cc1
active: [18] 12.2 µM
not listed: [5] | [7]
inactive: all other assays above

C[C@]12CCC(=O)C(O)=C1CC[C@@H]1[C@@H]2CC[C@]2(C)C(=O)CC[C@@H]12
27.3 µM (active) and inactive: [18]
not listed: [2] | [4] | [5] | [7]
inactive: all other assays above

C#C[C@]1(O)CC[C@H]2[C@@H]3CCC4=CC(=O)CC[C@]4(C)[C@H]3CC[C@@]21C
not listed: [4] | [9] | [10]
inactive: all other assays above

O=C(O)CC[N+](=O)[O-]
not listed: [5] | [7] | [9]
inactive: all other assays above

C=CCc1ccc(OC)cc1
not listed: [4] | [5] | [7] | [9] | [10]
inactive: all other assays above

CNC(=O)N(C)c1nnc(C(C)(C)C)s1
not listed: [5] | [7]
inactive: all other assays above
